Source: PubChem BioAssay (NCATS)
Inconclusive results are not listed. The source made the active and inactive calls. Calls come from the whole dose curve; as a rule, active = well fitted inhibition curve with a large enough effect; inconclusive = small, poorly fitted or top-dose-only effect; inactive = flat fitted curve, though single readings scatter.

Experiments:
Test in all cases: qHTS profiling for inhibitors of Plasmodium falciparum proliferation (AID 504749); note: nearly all actives have a fitted effect of over 60% in size
Details in all cases: P. falciparum in erythrocytes, SYBR Green DNA, 72 h; series mostly up to 28.7 µM
CP297 = tested on: CP297
Summary of the method: (§1)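 Three-day growth assay of blood-stage parasites in erythrocytes (0.3% parasitemia, 2.5% hematocrit) at 37 C, 5% CO2, quantified by SYBR Green DNA staining after overnight detergent lysis.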

CP305 = tested on: CP305
Summary of the method: as §1

CP315 = tested on: CP315
Summary of the method: as §1

CP325 = tested on: CP325
Summary of the method: as §1

CP329 = tested on: CP329
Summary of the method: as §1

CP335 = tested on: CP335
Summary of the method: as §1

DFO2036 = tested on: DFO2036
Summary of the method: as §1

DIV14 = tested on: DIV14
Summary of the method: as §1

DIV17 = tested on: DIV17
Summary of the method: as §1

DIV30 = tested on: DIV30
Summary of the method: as §1

Dd2 = tested on: Dd2
Summary of the method: as §1

ECU = tested on: ECU
Summary of the method: as §1

FAB9 = tested on: FAB9
Summary of the method: as §1

GB4 = tested on: GB4
Summary of the method: as §1

HB3 = tested on: HB3
Summary of the method: as §1

ICS = tested on: ICS
Summary of the method: as §1

JCK = tested on: JCK
Summary of the method: as §1

N140 = tested on: N140
Summary of the method: as §1

P93_24 = tested on: P93_24
Summary of the method: as §1

P94_40 = tested on: P94_40
Summary of the method: as §1

Measured: Potency

O=C(O)CCC(=O)c1ccc(-c2ccccc2)cc1
inactive: CP297 | CP305 | CP315 | CP325 | CP329 | CP335 | DFO2036 | DIV14 | DIV17 | DIV30 | Dd2 | ECU | FAB9 | GB4 | HB3 | ICS | JCK | N140 | P93_24 | P94_40

CCCCCCCCCCCC(=O)N(CCO)CCO
inactive: CP297 | CP305 | CP315 | CP325 | CP329 | CP335 | DFO2036 | DIV14 | DIV17 | DIV30 | Dd2 | ECU | FAB9 | GB4 | HB3 | ICS | JCK | N140 | P93_24 | P94_40

CC(C)O
inactive: CP297 | CP305 | CP315 | CP325 | CP329 | CP335 | DFO2036 | DIV14 | DIV17 | DIV30 | Dd2 | ECU | FAB9 | GB4 | HB3 | ICS | JCK | N140 | P93_24 | P94_40

CC1C(=O)CC2C3(C)CCC2(C(C)C(=O)O)C(=O)C13 (stereo not given)
inactive: CP297 | CP305 | CP315 | CP325 | CP329 | CP335 | DFO2036 | DIV14 | DIV17 | DIV30 | Dd2 | ECU | FAB9 | GB4 | HB3 | ICS | JCK | N140 | P93_24 | P94_40

COc1ccc(/C=N/NC(=O)c2ccncc2)c(C(=O)O)c1OC
inactive: CP297 | CP305 | CP315 | CP325 | CP329 | CP335 | DFO2036 | DIV14 | DIV17 | DIV30 | Dd2 | ECU | FAB9 | GB4 | HB3 | ICS | JCK | N140 | P93_24 | P94_40

CCOC(=O)c1cc(-c2ccccc2)nc2ccc(C)cc12
inactive: CP297 | CP305 | CP315 | CP325 | CP329 | CP335 | DFO2036 | DIV14 | DIV17 | DIV30 | Dd2 | ECU | FAB9 | GB4 | HB3 | ICS | JCK | N140 | P93_24 | P94_40

NC(=O)[C@H]1O[C@@H](O)[C@H](O)[C@@H](O)[C@@H]1O
inactive: CP297 | CP305 | CP315 | CP325 | CP329 | CP335 | DFO2036 | DIV14 | DIV17 | DIV30 | Dd2 | ECU | FAB9 | GB4 | HB3 | ICS | JCK | N140 | P93_24 | P94_40

CC(=O)[C@H]1CC[C@H]2[C@@H]3C=CC4=CC(=O)CC[C@@]4(C)[C@H]3CC[C@]12C
inactive: CP297 | CP305 | CP315 | CP325 | CP329 | CP335 | DFO2036 | DIV14 | DIV17 | DIV30 | Dd2 | ECU | FAB9 | GB4 | HB3 | ICS | JCK | N140 | P93_24 | P94_40

O=P(O)(O)O
inactive: CP297 | CP305 | CP315 | CP325 | CP329 | CP335 | DFO2036 | DIV14 | DIV17 | DIV30 | Dd2 | ECU | FAB9 | GB4 | HB3 | ICS | JCK | N140 | P93_24 | P94_40

O=C(O)COc1ccccc1/C=N/NC(=O)c1ccncc1
inactive: CP297 | CP305 | CP315 | CP325 | CP329 | CP335 | DFO2036 | DIV14 | DIV17 | DIV30 | Dd2 | ECU | FAB9 | GB4 | HB3 | ICS | JCK | N140 | P93_24 | P94_40

O=C(O)c1ccc(NC(=O)[C@H](Cc2ccc(O)cc2)NC(=O)c2ccccc2)cc1
inactive: CP297 | CP305 | CP315 | CP325 | CP329 | CP335 | DFO2036 | DIV14 | DIV17 | DIV30 | Dd2 | ECU | FAB9 | GB4 | HB3 | ICS | JCK | N140 | P93_24 | P94_40

CN(Cc1ccccc1)Cc1ccccc1
inactive: CP297 | CP305 | CP315 | CP325 | CP329 | CP335 | DFO2036 | DIV14 | DIV17 | DIV30 | Dd2 | ECU | FAB9 | GB4 | HB3 | ICS | JCK | N140 | P93_24 | P94_40

O=C(NCCNCC(O)COc1ccc(O)cc1)N1CCOCC1 (stereo not given)
inactive: CP297 | CP305 | CP315 | CP325 | CP329 | CP335 | DFO2036 | DIV14 | DIV17 | DIV30 | Dd2 | ECU | FAB9 | GB4 | HB3 | ICS | JCK | N140 | P93_24 | P94_40

Cc1ncc(C[n+]2csc(CCOP(=O)(O)OP(=O)(O)O)c2C)c(N)n1
inactive: CP297 | CP305 | CP315 | CP325 | CP329 | CP335 | DFO2036 | DIV14 | DIV17 | DIV30 | Dd2 | ECU | FAB9 | GB4 | HB3 | ICS | JCK | N140 | P93_24 | P94_40

CC(=O)Oc1cccc(C(=O)O)c1OC(C)=O
inactive: CP297 | CP305 | CP315 | CP325 | CP329 | CP335 | DFO2036 | DIV14 | DIV17 | DIV30 | Dd2 | ECU | FAB9 | GB4 | HB3 | ICS | JCK | N140 | P93_24 | P94_40

N=C(N)n1cccn1
inactive: CP297 | CP305 | CP315 | CP325 | CP329 | CP335 | DFO2036 | DIV14 | DIV17 | DIV30 | Dd2 | ECU | FAB9 | GB4 | HB3 | ICS | JCK | N140 | P93_24 | P94_40

CCCc1ccc(C(=O)O)cc1
inactive: CP297 | CP305 | CP315 | CP325 | CP329 | CP335 | DFO2036 | DIV14 | DIV17 | DIV30 | Dd2 | ECU | FAB9 | GB4 | HB3 | ICS | JCK | N140 | P93_24 | P94_40

O=P(O)(O)OP(=O)(O)OP(=O)(O)O
inactive: CP297 | CP305 | CP315 | CP325 | CP329 | CP335 | DFO2036 | DIV14 | DIV17 | DIV30 | Dd2 | ECU | FAB9 | GB4 | HB3 | ICS | JCK | N140 | P93_24 | P94_40

OCl
inactive: CP297 | CP305 | CP315 | CP325 | CP329 | CP335 | DFO2036 | DIV14 | DIV17 | DIV30 | Dd2 | ECU | FAB9 | GB4 | HB3 | ICS | JCK | N140 | P93_24 | P94_40

O=C1N=C2SCCN2C(=O)C1Cc1ccc(Cl)cc1 (stereo not given)
inactive: CP297 | CP305 | CP315 | CP325 | CP329 | CP335 | DFO2036 | DIV14 | DIV17 | DIV30 | Dd2 | ECU | FAB9 | GB4 | HB3 | ICS | JCK | N140 | P93_24 | P94_40

FC(F)(F)C(F)(F)C(F)(F)C(F)(F)C(F)(F)C(F)(F)F
inactive: CP297 | CP305 | CP315 | CP325 | CP329 | CP335 | DFO2036 | DIV14 | DIV17 | DIV30 | Dd2 | ECU | FAB9 | GB4 | HB3 | ICS | JCK | N140 | P93_24 | P94_40

F[Si-2](F)(F)(F)(F)F
inactive: CP297 | CP305 | CP315 | CP325 | CP329 | CP335 | DFO2036 | DIV14 | DIV17 | DIV30 | Dd2 | ECU | FAB9 | GB4 | HB3 | ICS | JCK | N140 | P93_24 | P94_40

OC/C=C/c1ccccc1
inactive: CP297 | CP305 | CP315 | CP325 | CP329 | CP335 | DFO2036 | DIV14 | DIV17 | DIV30 | Dd2 | ECU | FAB9 | GB4 | HB3 | ICS | JCK | N140 | P93_24 | P94_40

O=C1c2ccccc2C(=O)c2c1ccc(O)c2O
inactive: CP297 | CP305 | CP315 | CP325 | CP329 | CP335 | DFO2036 | DIV14 | DIV17 | DIV30 | Dd2 | ECU | FAB9 | GB4 | HB3 | ICS | JCK | N140 | P93_24 | P94_40

CC(C)CCC[C@@H](C)[C@H]1CC[C@H]2[C@@H]3CC=C4C[C@@H](O)CC[C@]4(C)[C@H]3CC[C@]12C
inactive: CP297 | CP305 | CP315 | CP325 | CP329 | CP335 | DFO2036 | DIV14 | DIV17 | DIV30 | Dd2 | ECU | FAB9 | GB4 | HB3 | ICS | JCK | N140 | P93_24 | P94_40

CCC(C)[C@@H](N)C(=O)O (stereo not given in full)
inactive: CP297 | CP305 | CP315 | CP325 | CP329 | CP335 | DFO2036 | DIV14 | DIV17 | DIV30 | Dd2 | ECU | FAB9 | GB4 | HB3 | ICS | JCK | N140 | P93_24 | P94_40

OCC(O)CO
inactive: CP297 | CP305 | CP315 | CP325 | CP329 | CP335 | DFO2036 | DIV14 | DIV17 | DIV30 | Dd2 | ECU | FAB9 | GB4 | HB3 | ICS | JCK | N140 | P93_24 | P94_40

CCCCC(CC)CCC(CC(C)C)OS(=O)(=O)O (stereo not given)
inactive: CP297 | CP305 | CP315 | CP325 | CP329 | CP335 | DFO2036 | DIV14 | DIV17 | DIV30 | Dd2 | ECU | FAB9 | GB4 | HB3 | ICS | JCK | N140 | P93_24 | P94_40
